Screening data as filed in PubChem BioAssay.
Sampled rows, rich in hits. Any-hit rate of the full collection: about 4.8%.
DRD3 agonist = qHTS of D3 Dopamine Receptor Agonist: qHTS | D(3) dopamine receptor (Homo sapiens), P35462 | D3R DiscoveRx beta-arrestin cells, luminescence, 90 min | max activation, % | hit rate 0.58% among 410,000; in the data active = max activation above about 30%; also: 0% is about no effect
Target sequence (P35462 whole entry, looked up): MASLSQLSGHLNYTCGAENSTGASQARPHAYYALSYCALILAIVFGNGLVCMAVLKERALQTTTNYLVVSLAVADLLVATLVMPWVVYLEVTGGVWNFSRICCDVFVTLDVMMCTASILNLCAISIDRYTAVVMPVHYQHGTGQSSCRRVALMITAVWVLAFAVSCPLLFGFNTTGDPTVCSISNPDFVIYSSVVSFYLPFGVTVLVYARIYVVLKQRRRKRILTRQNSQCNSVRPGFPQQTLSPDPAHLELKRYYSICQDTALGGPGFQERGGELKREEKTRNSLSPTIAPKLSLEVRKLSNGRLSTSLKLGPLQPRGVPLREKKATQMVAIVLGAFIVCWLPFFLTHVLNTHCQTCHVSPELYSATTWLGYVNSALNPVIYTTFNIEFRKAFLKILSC
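Agonist mode: compounds and dopamine controls were applied to plated cells for 90 min at 37 degrees C after an overnight attachment at 1500 cells/well. Luminescent read-out followed 30 - 60 minutes at room temperature with DiscoveRx detection reagent.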
TGFb inhibitor = qHTS for Inhibitors of TGF-b; Potency, µM (series often up to 46.1 µM), for inactives: at the highest dose activity, negative = inhibition, actives largely listed as inhibitors; AID 588855, 2011; hit rate 1.2% among 410,000; HepG2 CAGA-GFP TGF-b/SMAD3 reporter, GFP fluorescence, 18 h; TGF-beta stimulated, 500 pg/mL final; also: potency is read from the fitted curve at half-maximal effect; % is scaled to controls: 0 for no effect and ±100 for the full control effect; nearly all actives have a fitted effect of over 65% in size
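Cell-based qHTS in HEPG2 carrying a CAGA-GFP Smad reporter; compounds added before 500 pg/mL final TGF-beta, 18 h incubation at 37 degrees C, GFP fluorescence quantified per cell by imaging cytometry.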
ATXN viability = Viability Counterscreen for Primary qHTS for Inhibitors of ATXN expression; S2 cells (HEK-293 line with an ATXN2-luciferase reporter) viability, CellTiter-Fluor protease fluorescence, 24 h; Potency, µM (titrated, usually from 56.7 µM), hits mostly cytotoxic; hit rate 0.49% among 400,000; AID 651635, 2014; also: potency is read from the fitted curve at half-maximal effect; nearly all actives have a fitted effect of over 40% in size
D3 antag = qHTS of D3 Dopamine Receptor Antagonist: qHTS | AID 652054, 2013 | hit rate 2.5% among 360,000 | D3R cells, DiscoveRx beta-arrestin luminescence, antagonist mode; active compounds read low | max response, negative = inhibition, %; in the data active = max response below about -50%; inconclusive = no clear call, values can overlap the other calls; also: % is scaled to controls: 0 for no effect and ±100 for the full control effect
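Cells plated overnight at 1500 cells/well, then exposed to library compounds with dopamine controls for 90 minutes at 37 degrees C. DiscoveRx reagent added for 30–60 minutes at room temperature; luminescence read, quantitative HTS format.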
HepG2 viability = qHTS for Inhibitors of TGF-b: Cytotox Counterscreen. HepG2 CAGA-GFP viability, ATP luminescence, 18 h. Potency, µM (series often up to 46.1 µM), for the others: top-dose activity change, negative = cytotoxicity, hits mostly cytotoxic. hit rate 0.76% among 410,000; also: potency is read from the fitted curve at half-maximal effect
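CellTiter-Glo luminescence gave cytotoxicity after 18 hours at 37 degrees C. The cells were HepG2 CAGA-GFP in 1% FBS DMEM, stimulated with 500 pg/mL TGF-beta after compound addition. %Activity was normalised to no-cell wells (complete cell-killing) and DMSO (no toxicity), and curves were fitted and classified.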
ATXN2 expr inh = Primary qHTS for Inhibitors of ATXN expression | hit rate 0.72% among 360,000 | Potency, µM (highest dose often 57 µM), for the others: at the highest dose activity change, negative = inhibition, most hits filed as inhibitors | HEK-293 ATXN2-luciferase reporter, luminescence, 24 h | AID 1745845, 2022; also: potency is read from the fitted curve at half-maximal effect; % is scaled to controls: 0 for no effect and ±100 for the full control effect; nearly all actives have a fitted effect of over 55% in size
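ATXN2-luciferase reporter cells (luciferase flanked by upstream and downstream ATXN2 gene portions) were treated 24 h at 37 °C with compounds at up to 57 uM. SteadyGlo luminescence gave expression; GF-AFC fluorescence gave viability.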
The depositor's hits bear a star. Unless noted, calls follow the shape of the dose curve; as a rule, active = well fitted curve in the direction sought with a large enough effect; inconclusive = small, poorly fitted or top-dose-only effect, or another doubt; inactive = no such curve, though single readings can be large; an effect the other way counts as inactive or inconclusive.

CC(/C=C/C(=O)c1ccc(C)cc1)=C\c1ccccc1 was read as DRD3 agonist 3, TGFb inhibitor 2%, ATXN viability inactive, D3 antag -61*, HepG2 viability 2% and ATXN2 expr inh 57%.
COc1ccccc1CNC(=O)CSc1ncc(C(=O)Nc2ccccc2)c(=O)n1C was read as DRD3 agonist -10, TGFb inhibitor 3%, ATXN viability inactive, D3 antag -69*, HepG2 viability 1% and ATXN2 expr inh 2%.
For C=CC[C@@H](CC(=O)N(CCO)Cc1ccccc1)C(=O)N[C@H](COC(=O)[C@@H](CC=C)CC(=O)OC(C)(C)C)Cc1c[nH]c2ccccc12 the results were DRD3 agonist 0, TGFb inhibitor 13µM*, D3 antag 37, HepG2 viability -43% and ATXN2 expr inh inconclusive.
`Cc1cccc(NC(=O)Cn2c(=O)n(CCCCCC(=O)NCc3ccc4c(c3)OCO4)c(=O)c3sccc32)c1` gave DRD3 agonist -4, TGFb inhibitor -29% and HepG2 viability 2%.
For COC(=O)C(Nc1ccccc1Cl)(c1cc(C)c(O)c(C)c1)C(F)(F)F (stereo unspecified) the results were DRD3 agonist 5, TGFb inhibitor 10µM*, ATXN viability inactive, D3 antag -2, HepG2 viability 16µM* and ATXN2 expr inh inconclusive.
`CC(=O)n1cc(C=O)c2ccccc21` gave TGFb inhibitor 44% and HepG2 viability 0%.
Screening CCc1ccccc1NC(=O)c1sc(-n2nc(C)c(Cc3ccccc3)c2C)nc1C returned DRD3 agonist -23, TGFb inhibitor 3% and HepG2 viability 5%.
Screening COc1ccccc1C(=O)N1CCN=C1SC returned DRD3 agonist 2, TGFb inhibitor 10%, ATXN viability inactive, D3 antag -11, HepG2 viability -5% and ATXN2 expr inh 3%.
For CC1CC(C)CN(C(=O)c2cccc(S(=O)(=O)NCc3ccccc3)c2)C1 (stereo unspecified) the results were DRD3 agonist -8, TGFb inhibitor -13%, ATXN viability inactive, D3 antag -20, HepG2 viability -19% and ATXN2 expr inh -22%.
For Cc1ccc(-n2ncc(C(=O)NCCCN3CCc4ccccc4C3)c2C2CCN(C(=O)OC(C)(C)C)CC2)cc1C the results were DRD3 agonist -29, TGFb inhibitor inconclusive and HepG2 viability 16µM*.
`Clc1cccc(OCCN2CCN(CCOc3cccc(Cl)c3)CC2)c1` gave DRD3 agonist 58*, TGFb inhibitor inconclusive, ATXN viability inconclusive, D3 antag -21, HepG2 viability -88% and ATXN2 expr inh inconclusive.
`COc1ccc(N2CCN(C(=O)c3cc4ccc5cccnc5c4[nH]3)CC2)cc1` gave DRD3 agonist -8, TGFb inhibitor -12% and HepG2 viability -4%.
`CC(C)N(C(=O)[C@H]1C[C@H](CC(=O)NCCN2CCOCC2)C(=O)N2CCc3c([nH]c4ccc(Cl)cc34)[C@]12C)C(C)C` gave DRD3 agonist -1, TGFb inhibitor inconclusive, ATXN viability inactive, D3 antag -53*, HepG2 viability -16% and ATXN2 expr inh 5%.
Screening Cc1cc(Cl)ccc1OCC(=O)N(Cc1sccc1C)C1CCS(=O)(=O)C1 (stereo unspecified) returned DRD3 agonist -7 and HepG2 viability -1%.
